Most compounds without a hit are left out; they make up all but 6.5% or so of the library.
VACV mCherry inh = vaccinia inhibition (mCherry reporter); AID 720579; Vaccinia virus mCherry reporter infection, fluorescence; 0.63% of 310,000 active; Potency, µM (highest dose often 36.5 µM), most hits filed as inhibitors; calls by dose curve; tested in A549 cells; note: nearly all actives have a fitted effect of over 35% in size
MARV entry inh = Marburg virus entry inhibition | Marburg virus pseudotyped entry inhibition, cell reporter | Potency, µM (doses to about 37.8 µM), hits mostly inhibitors | 1.8% of 300,000 active; calls by dose curve; tested in HEK293 cells
Lassa entry inh = inhibitors of Lassa virus binding or cell entry; Lassa virus pseudotype entry inhibition, cell reporter; Potency, µM (top dose mostly 37.9 µM), actives largely listed as inhibitors; 1.2% of 300,000 active; calls by dose curve; tested in HEK293 cells; note: nearly all actives have a fitted effect of over 50% in size
Vaccinia Venus = vaccinia inhibition (Venus reporter). AID 720580. 0.46% of 330,000 active. Vaccinia virus Venus reporter expression, fluorescence. Potency, µM (highest dose often 36.5 µM), actives largely listed as inhibitors; calls by dose curve; tested in A549 cells; note: nearly all actives have a fitted effect of over 30% in size
HCMV antiviral = inhibitors of human cytomegalovirus | activity change, negative = inhibition, % at 57.5 µM | HFF cells, HCMV-luciferase reporter, 72 h; stronger effect = lower value | 4.5% of 410,000 active | AID 1259415; in the data active = activity change below about -60%; inconclusive = no clear call, values can overlap the other calls; inactive = above about -39%
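Compounds were evaluated in HFFs infected with an HCMV luciferase reporter virus (MOI 1 PFU/cell). Luciferase in lysates collected 72 h post infection served as the replication measure.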
FMDV inh = antivirals against foot and mouth disease virus; 1.2% of 410,000 active; AID 1159524; Potency, µM (doses to about 57.9 µM), hits mostly inhibitors; FMDV antiviral cell-based qHTS; calls by dose curve; tested in HEK293T cells; note: read-out not given here; nearly all actives have a fitted effect of over 45% in size
Each line names hits and unclear results; the compound was inactive in the other large screens.

CN(Cc1ccc(OC(F)F)cc1)C(=O)c1cccc(S(=O)(=O)N2CCN(Cc3ccccc3)CC2)c1	MARV entry inh inconclusive, Lassa entry inh inconclusive, HCMV antiviral -92, FMDV inh 13µM
Cc1ccccc1C(=O)Nc1nnc(-c2ccco2)s1	MARV entry inh 1.26µM, Lassa entry inh 4.11µM, FMDV inh inconclusive
COc1cc(C2c3cc4c(cc3CC3COC(=O)C32)OCO4)cc(OC)c1OC (configuration not stated)	Vaccinia Venus inconclusive (no result: MARV entry inh, Lassa entry inh)
CCOc1c2c(c(-c3ccc4c(c3)OCO4)c3cc(OC)c(OC)cc13)C(=O)OC2	VACV mCherry inh inconclusive, Vaccinia Venus 4µM (no result: MARV entry inh, Lassa entry inh, HCMV antiviral, FMDV inh)
CC(CNC(=O)c1ccc2nc(Cc3ccccc3)oc2c1)c1ccccc1 (configuration not stated)	Lassa entry inh inconclusive (no result: MARV entry inh)
CC1(C)CC(=O)c2cc(-c3nc(-c4ccc(Cl)cc4)cs3)c(=O)n(-c3ccc(Cl)cc3)c2C1	MARV entry inh inconclusive
Cc1cc2oc(C(=O)Nc3ccc(S(=O)(=O)Nc4nccs4)cc3)cc(=O)c2cc1Cl	HCMV antiviral -79 (no result: VACV mCherry inh, MARV entry inh, Lassa entry inh, Vaccinia Venus)
COc1ccc(-n2c(CCNC(=O)c3ccc(-c4cccc(F)c4)cc3)nnc2SC)cc1	none (no result: MARV entry inh, Lassa entry inh, HCMV antiviral)
CC(C)c1ccc(CN2C(=O)C(n3ccc4ccccc43)c3ccccc32)cc1 (configuration not stated)	none (no result: VACV mCherry inh, MARV entry inh, Lassa entry inh, Vaccinia Venus, FMDV inh)
O=C(OCCN1C(=O)c2cccc3c(N4CCOCC4)ccc(c23)C1=O)c1ccccc1Cl	MARV entry inh 7.1µM, Lassa entry inh inconclusive, HCMV antiviral inconclusive, FMDV inh inconclusive
Cc1c([N+](=O)[O-])cc(C(=O)N2CCOCC2)cc1[N+](=O)[O-]	MARV entry inh inconclusive
COc1ccc(COCC(O)CN2CCC(CN3C(=O)c4cccc5cccc(c45)C3=O)CC2)cc1OC (configuration not stated)	MARV entry inh 9.2µM, Lassa entry inh inconclusive, Vaccinia Venus inconclusive, FMDV inh inconclusive
CCOCC(=O)Nc1cc(C(=O)NCCc2ccccc2)ccc1Cl	MARV entry inh inconclusive
Oc1ccccc1-c1cc(-c2ccccc2)no1	MARV entry inh inconclusive, Lassa entry inh inconclusive (no result: VACV mCherry inh)
CC(C)CC(=O)Nc1ccc(Nc2ccccc2)cc1	MARV entry inh inconclusive, Lassa entry inh 3.5µM
O=C(N/N=C/c1cc(Br)ccc1O)c1cccc(N2CCCC2=O)c1	VACV mCherry inh 7.9µM, MARV entry inh 23µM, Lassa entry inh inconclusive, Vaccinia Venus inconclusive
Cc1cccc(Cn2c(C)c(C)c3cc(C(=O)NCc4ccco4)ccc32)c1	VACV mCherry inh inconclusive, Lassa entry inh inconclusive (no result: MARV entry inh)
O=C(C1CCN(CCCc2ccccc2)CC1)N(CCc1ccccc1)Cc1ccccc1	VACV mCherry inh inconclusive, MARV entry inh inconclusive, Lassa entry inh 11µM, Vaccinia Venus inconclusive
COc1ccc(NS(=O)(=O)c2ccc(NC(=O)N3CCCC3)cc2)cc1	Lassa entry inh inconclusive (no result: MARV entry inh)
CCC(Sc1ccc2nnc(-c3ccc(F)cc3)n2n1)C(=O)OC (configuration not stated)	HCMV antiviral -93 (no result: VACV mCherry inh, Vaccinia Venus)
O=C(N/N=C/c1cc([N+](=O)[O-])ccc1O)c1cc(-c2ccccc2)nc2ccccc12	VACV mCherry inh inconclusive, MARV entry inh 2.5µM, Lassa entry inh 8.9µM, HCMV antiviral -100
CCCN1CCC(=O)N([C@H](CSc2ccccc2)c2ccccc2)CC1	HCMV antiviral -102 (no result: MARV entry inh, Lassa entry inh)
COc1cc(/C=C/C(=O)c2ccc(NS(=O)(=O)c3ccc(C)cc3)cc2)ccc1OC(F)F	VACV mCherry inh inconclusive, MARV entry inh inconclusive, Lassa entry inh inconclusive, Vaccinia Venus inconclusive, HCMV antiviral -70.7, FMDV inh inconclusive
Cc1ncc2c(c1CNC(=O)c1ccc3c(c1)OCO3)CCN(C(=O)c1cc3ccccc3o1)C2	none (no result: MARV entry inh, Lassa entry inh, HCMV antiviral)
O=C1C(=O)c2ccccc2C(O)=C1CC=C(Cl)Cl	VACV mCherry inh inconclusive, MARV entry inh inconclusive, Lassa entry inh 3.2µM, HCMV antiviral -95, FMDV inh inconclusive
COc1cc(OC)cc(C(=O)Nc2ccc3c(c2)CCCN3C(=O)c2cccs2)c1	Lassa entry inh inconclusive, HCMV antiviral -77, FMDV inh inconclusive (no result: MARV entry inh)
COC(=O)C1=C(C(=O)OC)[C@@H]2N(Cc3ccccc3)c3ccccc3[C@@]23CCC(=O)N(CC2CCCCC2)C3=N1	none (no result: VACV mCherry inh, Lassa entry inh, Vaccinia Venus, HCMV antiviral, FMDV inh)
Cc1ccc(C)c(NC(=O)CCC(=O)N/N=C/c2cccnc2)c1	none (no result: VACV mCherry inh, MARV entry inh, Lassa entry inh, Vaccinia Venus)
CCCCc1c(-c2ccccc2OC)ncn1Cc1ccc(Cl)cc1	FMDV inh inconclusive (no result: MARV entry inh, Lassa entry inh)
Cc1cc(=O)[nH]c2ccccc12	MARV entry inh inconclusive
COc1cc(OC)c2c(C)c(CC(=O)NCc3ccccc3OC)c(=O)oc2c1	none
Cc1cccc(C)c1NC(=O)c1ccc2c(c1)N(Cc1cccc(Cl)c1)C(=O)c1ccccc1S2=O (configuration not stated)	MARV entry inh inconclusive, Lassa entry inh inconclusive
CCCCNc1ncnc2oc(-c3ccco3)c(-c3ccco3)c12	none (no result: MARV entry inh, Lassa entry inh, HCMV antiviral, FMDV inh)
